GALK inh: qHTS Assay for Inhibitors of Human Galactokinase (GALK); P51570; AID 1868, 2009; 270,000 tested, 0.007% active; Purified GALK, Kinase-Glo residual ATP luminescence; Potency, µM (titrated, usually from 57.5 µM), usual class: inhibitors
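Galactose (100 uM) and ATP (35 uM) were turned over by 5 nM GALK for 1 h at RT. Kinase-Glo Plus then converted the remaining ATP into a luminescent signal.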
TrxR1 inh: qHTS Assay for Inhibitors of Mammalian Selenoprotein Thioredoxin Reductase 1 (TrxR1): qHTS; 390,000 tested, 1% active; Thioredoxin reductase 1, cytoplasmic (Rattus norvegicus), O89049; Potency, µM (top dose mostly 114 µM), most hits filed as inhibitors; recombinant rTrxR1, NADPH fluorescence consumption, selenite substrate; further: nearly all actives have a fitted effect of over 65% in size
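Rat TrxR1 (90 nM in the dispensed reagent) was pre-reduced with 400 uM NADPH for 5 min at room temperature, then incubated with compound for 15 min. After 400 uM selenite was added, NADPH fluorescence (Ex 340/Em 450 nm) was followed for 8 min.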
NPSR antagonist: qHTS Assay for Antagonists of the Neuropeptide S Receptor: cAMP Signal Transduction; 220,000 tested, 1% active; AID 1461, 2008; Q6W5P4; Potency, µM (doses to about 38.3 µM), hits mostly inhibitors; CHO-NPSR cells, cAMP TR-FRET, antagonist mode; further: nearly all actives have a fitted effect of over 50% in size
Target sequence (Q6W5P4 whole entry, looked up): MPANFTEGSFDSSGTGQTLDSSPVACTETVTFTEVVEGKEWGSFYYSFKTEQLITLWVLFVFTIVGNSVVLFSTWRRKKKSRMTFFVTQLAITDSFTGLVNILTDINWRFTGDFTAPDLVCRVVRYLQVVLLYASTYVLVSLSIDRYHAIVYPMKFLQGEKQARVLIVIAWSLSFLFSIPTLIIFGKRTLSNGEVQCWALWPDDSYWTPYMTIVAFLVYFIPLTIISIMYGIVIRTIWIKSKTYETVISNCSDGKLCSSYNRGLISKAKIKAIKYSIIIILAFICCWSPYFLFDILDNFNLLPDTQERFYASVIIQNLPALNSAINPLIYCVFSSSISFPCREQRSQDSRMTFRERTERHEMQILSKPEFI
TrxR1 substrate: qHTS Assay for Substrates of Mammalian Selenoprotein Thioredoxin Reductase 1 (TrxR1): qHTS | Thioredoxin reductase 1, cytoplasmic (Rattus norvegicus), O89049 | purified TrxR1 substrate turnover, NADPH consumption readout | Potency, µM (doses to about 114 µM) | 390,000 tested, 0.01% active | AID 588456, 2011; further: nearly all actives have a fitted effect of over 50% in size
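Rat TrxR1, dispensed at 90 nM, was prereduced with 400 uM NADPH (final) for 5 min at ~22 deg C, then incubated with compound 15 min before 400 uM selenite. A first-read NADPH fluorescence drop versus no-compound background flagged substrates.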
Large screens that a line does not name were inactive. Most compounds without a hit are left out; they make up all but 1.2% or so of the library. The call rests on the fitted dose curve; in most records, active means well fitted curve in the direction sought with a large enough effect; inconclusive means small, poorly fitted or top-dose-only effect, or another doubt; inactive means no such curve, though single readings can be large; an effect the other way counts as inactive or inconclusive.

COc1ccc(C(C#N)N2CCCCCC2)cc1OC (stereo unspecified)	none
O=C(COC(=O)C1CCN(c2ccc(C(F)(F)F)cn2)CC1)NCc1cccc(Cl)c1	none (no result: GALK inh, NPSR antagonist)
CC1(C)CC(=O)c2sc(NC(=O)CCS(=O)(=O)c3ccccc3)nc2C1	none
CC(C)CCN(CC(=O)NCc1ccc(F)cc1)S(=O)(=O)c1ccccc1F	none (no result: GALK inh, NPSR antagonist)
O=C(/C=C/c1ccco1)N1CCCC(c2ccccc2)C1 (stereo unspecified)	TrxR1 inh 31.6µM
COC(=O)[C@@H]1N2C(=O)[C@@H](NC(=O)C(C)Oc3ccccc3)[C@H]2SC1(C)C (stereo partly specified)	none (no result: GALK inh, NPSR antagonist)
O=C1/C(=C/c2ccncc2)SC(=S)N1Nc1ccccc1	TrxR1 inh 4.5µM
Cc1ccc(CCNC(=O)CCc2cn(Cc3ccccc3C)c3ccccc23)cc1	none (no result: GALK inh, NPSR antagonist)
Cc1ccc(-c2csc(NC(=O)/C=C/c3ccco3)c2C(=O)O)cc1	TrxR1 inh 35µM
O=C(Nc1cc([N+](=O)[O-])ccc1O)c1ccc2c(c1)C(=O)N(Cc1ccco1)C2=O	TrxR1 inh 79.4µM (no result: NPSR antagonist)
COc1ccc(CCNC(=O)c2cnc3sc(N4CCCC4)nn3c2=O)cc1OC	none (no result: GALK inh, NPSR antagonist)
COc1c(C)cccc1C(=O)NC(=S)Nc1cccc2nsnc12	NPSR antagonist 7.9µM
CCN(CC)c1ccc(/C=N/Nc2ccccc2)c(O)c1	TrxR1 inh 8.9µM
O=C(NCc1cccnc1)/C(=C\c1ccc(-c2ccc(Cl)c(Cl)c2)o1)S(=O)(=O)c1ccccc1	TrxR1 inh inconclusive, NPSR antagonist 12.6µM
c1ccc(-c2nc(-c3ccco3)cs2)nc1	TrxR1 inh 17.8µM
COc1cc2c(NC3CCN(C(C)C)CC3)nc(N3CCCN(C)CC3)nc2cc1OCCOCCN(C)C	TrxR1 inh inconclusive (no result: GALK inh, NPSR antagonist)
NC(=O)c1ccc(S(=O)(=O)N2CCSCC2)cc1	none (no result: NPSR antagonist)
CCC[N+](C)(C)c1ccc(/C=C/c2ccncc2)cc1	TrxR1 inh inconclusive (no result: GALK inh, NPSR antagonist)
CCSc1nc2ccccc2n1C(=O)/C=C/c1ccc(OC)c(OC)c1	none (no result: GALK inh)
CC(C)(C)c1ccc(/C=C/C(=O)c2ccc(NC3=NCCCS3)cc2)cc1	NPSR antagonist 7.9µM
COc1ccc(CCNC(=O)c2cc(-c3ccco3)nc3ccccc23)cc1	TrxR1 inh inconclusive (no result: GALK inh, NPSR antagonist)
Cc1ccc(NC(=O)CN2CCCN(S(=O)(=O)c3ccc(Br)s3)CC2)cc1	TrxR1 inh 70.8µM, NPSR antagonist inconclusive
Cc1ccc(/C=C/C(=O)N2CCN(c3ncccn3)CC2)o1	TrxR1 inh 22.4µM
Cc1cc(C)nc(NC(=NCCc2c[nH]c3ccccc23)NC(=O)Nc2ccc(Cl)cc2)n1	NPSR antagonist 13µM
Cc1cccc(-n2c(SCC(=O)NCc3ccco3)nnc2-c2ccco2)c1	none
CCOc1ccc(-n2c(SCc3ccccc3)nc3c([nH]c4ccccc43)c2=O)cc1	none (no result: GALK inh, NPSR antagonist)
C=CCSc1nc2ccccc2n1C(=O)/C=C/c1cc(OC)c(OC)c(OC)c1	NPSR antagonist 2.5µM
CNC(=O)COC(=O)c1cc(-c2ccco2)nc2ccccc12	TrxR1 inh 10µM
O=C(Nc1ccc(Br)cc1F)c1cnn2c1NC(=C1CC1)C=C2C(F)F	none (no result: GALK inh, NPSR antagonist)
Cc1cc(=O)n(CC(=O)N2CCN(c3ccccc3F)CC2)c2c1c(C)nn2C	none (no result: GALK inh, NPSR antagonist)
CC(C)[C@H](NC(=O)c1ccc(Cl)cc1)C(=O)OCC(=O)N1CCN(c2ccccc2)CC1	TrxR1 inh 32µM (no result: GALK inh, NPSR antagonist)
Cc1cc(N(C)C)c(C)cc1/C=C/c1ccnc2ccccc12	none (no result: GALK inh, NPSR antagonist)
CN(C(=O)C=Cc1ccco1)c1ccccc1	none (no result: GALK inh, NPSR antagonist)
O=C(NC1CCCC1)C(c1ccc(Cl)cc1)N(Cc1ccc(F)cc1)C(=O)CCl (stereo unspecified)	TrxR1 inh 13µM, NPSR antagonist inconclusive
O=C(/C=C/c1ccco1)Nc1cc(Cl)ccc1C(=O)O	TrxR1 inh 13µM (no result: GALK inh)
Cc1nc([N+](=O)[O-])c(Sc2nc3ccc([N+](=O)[O-])cc3[nH]2)n1Cc1ccccc1	TrxR1 inh 2.51µM
Cc1ccc(-n2c(SCC(=O)NCc3ccco3)nnc2-c2cccnc2)c(C)c1	TrxR1 inh 56µM
CN(C(=O)/C=C/c1ccco1)c1ccccc1C(=O)O	TrxR1 inh 28µM
COc1ccccc1-c1cn(-c2ccccc2)c(=S)[nH]1	none (no result: NPSR antagonist)
CCOc1ccc(S(=O)(=O)n2nc(C)c(S(=O)(=O)N3CCCCCC3)c2C)cc1	none (no result: GALK inh, NPSR antagonist)
CCOC(=O)c1ccccc1NC(=O)CSc1nc2ncccc2o1	none (no result: GALK inh, NPSR antagonist)
CNCc1cc2ccc(C)cc2[nH]c1=O	TrxR1 inh 25µM
COc1ccc(CCNC(=O)c2sc3nc4n(c(=O)c3c2C)CCCC4)cc1OC	TrxR1 inh inconclusive (no result: GALK inh, NPSR antagonist)
COc1ccc(NC(=O)C(NC(=O)/C=C\c2ccc3c(c2)OCO3)c2ccccc2)cc1 (stereo unspecified)	none (no result: GALK inh, NPSR antagonist)
O=C(COC(=O)c1cc(-c2ccco2)nc2ccccc12)NCc1ccccc1	TrxR1 inh 45µM
CCN1C(=O)/C(=C/C=C2\C=CN(CC)c3ccccc32)SC1=S	NPSR antagonist 3.2µM
CCCC(=O)OCCNc1cc(Sc2nc3ccccc3[nH]2)c2nonc2c1[N+](=O)[O-]	TrxR1 inh 1µM, NPSR antagonist inconclusive
CCN(CC(=O)Nc1c(F)cccc1F)C(=O)CCCOc1ccccc1	none (no result: GALK inh, NPSR antagonist)
CCOC(=O)C1=C(C)N(c2ccc(C)cc2)C(=O)/C1=C\c1ccc(O)c(OC)c1	TrxR1 inh 18µM
COc1cc2nc(NC3CCN(C)CC3)nc(NC3CCN(C)CC3)c2cc1OC	none (no result: GALK inh, NPSR antagonist)
CCn1c(=S)[nH]c2cc(Cl)ccc21	none (no result: GALK inh)
O=C1/C(=C/c2ccc(O)c(O)c2)SC(=S)N1Nc1ccccc1	none
O=C(CN1CCCN(S(=O)(=O)c2ccc(Br)cc2)CC1)Nc1cccc(C(F)(F)F)c1	TrxR1 inh 50.1µM (no result: GALK inh, NPSR antagonist)
CCOc1cc(/C=C2\C(=O)N(Cc3ccco3)C(C)=C2C(=O)OC)ccc1O	TrxR1 inh 22µM
NC(=O)C1CCN(c2ncnc3c2cnn3-c2cccc(Cl)c2)CC1	none (no result: GALK inh, NPSR antagonist)
COc1ccc(-c2nc(N3CCCCCC3)sc2C(=O)c2ccccc2)cc1	NPSR antagonist 5µM
O=C(COC(=O)/C=C/c1ccco1)Nc1cc(S(=O)(=O)N2CCOCC2)ccc1Cl	TrxR1 inh 35µM (no result: GALK inh, NPSR antagonist)
COc1ccc(OC)c(NS(=O)(=O)c2cc3c(cc2Cl)N(C(C)=O)CCO3)c1	TrxR1 inh 18µM (no result: GALK inh, NPSR antagonist)
CC(C)NC(=O)COC(=O)c1ccccc1OCC(=O)Nc1ccc(Br)cc1	none (no result: GALK inh, NPSR antagonist)
CCCc1cc(CN2CCOCC2)c(O)c(CN2CCOCC2)c1O	TrxR1 inh 1.6µM (no result: GALK inh, NPSR antagonist)
Nc1c(S(=O)(=O)c2cccs2)c2nc3ccccc3nc2n1/N=C/c1cccc(O)c1	NPSR antagonist 7.94µM
Cc1cc(N2CCN(c3ccc(F)cc3)CC2)n2cnnc2n1	none (no result: GALK inh, NPSR antagonist)
COc1cccc(/C=N/n2c(N)c(S(=O)(=O)c3cccs3)c3nc4ccccc4nc32)c1	none
N#C/C(=C/c1cccc([N+](=O)[O-])c1)C(=O)Nc1ccccc1O	none

Screens (PubChem)
